# Reference: publication PMC7862700, “An all-to-all approach to the identification of sequence-specific readers for epigenetic DNA modifications on cytosine”
# Tests used:
# Assay in all cases: DAPPL (digital affinity profiling via proximity ligation, sequencing); 10 mM Tris-HCl pH 7.5, 50 mM NaCl, 1 mM DTT, 4% glycerol, room temperature, 30 min; GST-TFs on glutathione beads, 16-mer random dsDNA library, 0.1% formaldehyde crosslink after washing; high values mean tight binding
# [1] = molecular target: T1, FLI1 (Homo sapiens, UniProt Q01543 1-452); conditions: protein: recombinant; tags: N-terminal GST; dsDNA, one strand shown
# T1 sequence: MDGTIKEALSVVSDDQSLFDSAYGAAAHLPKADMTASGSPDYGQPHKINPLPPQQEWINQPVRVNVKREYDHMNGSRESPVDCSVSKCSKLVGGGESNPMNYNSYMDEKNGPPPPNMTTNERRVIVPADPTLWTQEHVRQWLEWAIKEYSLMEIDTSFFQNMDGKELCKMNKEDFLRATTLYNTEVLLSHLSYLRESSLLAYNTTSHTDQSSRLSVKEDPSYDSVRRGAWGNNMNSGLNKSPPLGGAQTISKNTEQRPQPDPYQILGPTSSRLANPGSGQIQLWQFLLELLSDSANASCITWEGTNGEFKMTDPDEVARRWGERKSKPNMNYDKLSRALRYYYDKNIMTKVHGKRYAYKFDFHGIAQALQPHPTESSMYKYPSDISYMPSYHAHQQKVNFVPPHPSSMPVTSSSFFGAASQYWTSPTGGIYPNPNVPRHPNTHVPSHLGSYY
# How it was run: (§1)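 Yeast served to express human transcription factors as GST fusions, which were then captured on glutathione beads and labelled with DNA barcodes. Pooled with a tag-only sample, they were incubated with 200 nmole of a 16-mer random double-stranded DNA library for 30 min at room temperature in Tris/NaCl/DTT/glycerol buffer, washed, crosslinked with 0.1% formaldehyde, ligated by proximity, amplified by PCR and sequenced. Dividing each hexamer's read frequency for a factor by its frequency for the tag-only sample gives the binding signal.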
# [2] = molecular target: T2, ELK1 (Homo sapiens, UniProt P19419 1-428); conditions: protein: recombinant; tags: N-terminal GST; dsDNA, one strand shown
# T2 sequence: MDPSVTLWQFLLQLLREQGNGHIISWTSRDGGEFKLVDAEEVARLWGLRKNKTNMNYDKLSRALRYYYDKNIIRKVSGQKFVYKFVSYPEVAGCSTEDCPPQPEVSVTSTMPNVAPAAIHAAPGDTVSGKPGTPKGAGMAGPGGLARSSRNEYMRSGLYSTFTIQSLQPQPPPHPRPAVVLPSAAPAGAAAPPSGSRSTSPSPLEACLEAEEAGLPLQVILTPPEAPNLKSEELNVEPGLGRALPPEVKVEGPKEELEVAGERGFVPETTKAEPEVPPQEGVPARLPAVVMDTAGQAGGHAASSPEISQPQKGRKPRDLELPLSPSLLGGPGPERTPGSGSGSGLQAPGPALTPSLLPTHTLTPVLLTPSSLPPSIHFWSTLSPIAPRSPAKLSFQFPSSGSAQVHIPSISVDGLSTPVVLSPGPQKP
# How it was run: as §1
# [3] = molecular target: T3, GABPA (Homo sapiens, UniProt Q06546 1-454); conditions: protein: recombinant; tags: N-terminal GST; dsDNA, one strand shown
# T3 sequence: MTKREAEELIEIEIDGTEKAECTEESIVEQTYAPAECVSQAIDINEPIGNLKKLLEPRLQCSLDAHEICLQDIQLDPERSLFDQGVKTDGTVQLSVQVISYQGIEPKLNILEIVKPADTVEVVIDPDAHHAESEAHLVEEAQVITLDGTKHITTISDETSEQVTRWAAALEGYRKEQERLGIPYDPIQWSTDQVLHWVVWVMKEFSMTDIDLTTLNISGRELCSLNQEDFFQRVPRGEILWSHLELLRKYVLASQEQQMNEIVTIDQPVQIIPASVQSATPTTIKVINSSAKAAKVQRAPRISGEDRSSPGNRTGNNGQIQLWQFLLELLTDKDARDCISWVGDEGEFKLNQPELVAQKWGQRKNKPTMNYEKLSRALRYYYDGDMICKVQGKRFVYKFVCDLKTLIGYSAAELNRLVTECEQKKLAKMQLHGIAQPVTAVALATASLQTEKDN
# How it was run: as §1
# [4] = molecular target: T4, ERG (Homo sapiens, UniProt P11308 1-479); conditions: protein: recombinant; tags: N-terminal GST; dsDNA, one strand shown
# T4 sequence: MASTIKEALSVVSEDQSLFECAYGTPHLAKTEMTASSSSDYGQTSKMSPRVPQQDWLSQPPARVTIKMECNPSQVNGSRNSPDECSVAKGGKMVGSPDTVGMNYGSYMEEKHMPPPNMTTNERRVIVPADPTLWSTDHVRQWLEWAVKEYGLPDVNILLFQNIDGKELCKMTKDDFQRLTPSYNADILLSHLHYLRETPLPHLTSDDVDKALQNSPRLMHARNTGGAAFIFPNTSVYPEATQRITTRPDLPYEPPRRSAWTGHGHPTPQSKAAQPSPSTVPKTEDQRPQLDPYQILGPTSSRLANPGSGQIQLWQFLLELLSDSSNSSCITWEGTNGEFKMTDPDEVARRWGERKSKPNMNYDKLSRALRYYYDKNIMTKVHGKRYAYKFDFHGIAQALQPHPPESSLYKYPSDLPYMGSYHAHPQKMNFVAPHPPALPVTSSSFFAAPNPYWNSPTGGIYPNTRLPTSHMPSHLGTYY
# How it was run: as §1
# [5] = molecular target: ELF1 (Homo sapiens, UniProt P32519 1-619); conditions: protein: recombinant; tags: N-terminal GST; dsDNA, one strand shown
# How it was run: as §1
# [6] = molecular target: T5, EHF (Homo sapiens, UniProt Q9NZC4 1-300); conditions: protein: recombinant; tags: N-terminal GST; dsDNA, one strand shown
# T5 sequence: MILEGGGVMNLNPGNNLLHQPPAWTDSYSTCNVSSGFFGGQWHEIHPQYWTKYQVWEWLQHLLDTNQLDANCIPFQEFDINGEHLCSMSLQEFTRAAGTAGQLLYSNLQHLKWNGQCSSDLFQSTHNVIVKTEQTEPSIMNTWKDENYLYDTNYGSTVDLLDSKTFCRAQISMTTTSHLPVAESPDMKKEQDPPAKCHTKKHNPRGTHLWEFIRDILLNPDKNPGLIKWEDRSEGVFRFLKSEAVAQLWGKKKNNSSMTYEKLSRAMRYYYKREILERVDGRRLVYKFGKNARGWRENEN
# How it was run: as §1
# [7] = molecular target: SPI1 (Homo sapiens, UniProt P17947 1-270); conditions: protein: recombinant; tags: N-terminal GST; dsDNA, one strand shown
# How it was run: as §1
# [8] = molecular target: SPIB (Homo sapiens, UniProt Q01892 1-262); conditions: protein: recombinant; tags: N-terminal GST; dsDNA, one strand shown
# How it was run: as §1
# [9] = molecular target: T6, ELK3 (Homo sapiens, UniProt P41970 1-407); conditions: protein: recombinant; tags: N-terminal GST; dsDNA, one strand shown
# T6 sequence: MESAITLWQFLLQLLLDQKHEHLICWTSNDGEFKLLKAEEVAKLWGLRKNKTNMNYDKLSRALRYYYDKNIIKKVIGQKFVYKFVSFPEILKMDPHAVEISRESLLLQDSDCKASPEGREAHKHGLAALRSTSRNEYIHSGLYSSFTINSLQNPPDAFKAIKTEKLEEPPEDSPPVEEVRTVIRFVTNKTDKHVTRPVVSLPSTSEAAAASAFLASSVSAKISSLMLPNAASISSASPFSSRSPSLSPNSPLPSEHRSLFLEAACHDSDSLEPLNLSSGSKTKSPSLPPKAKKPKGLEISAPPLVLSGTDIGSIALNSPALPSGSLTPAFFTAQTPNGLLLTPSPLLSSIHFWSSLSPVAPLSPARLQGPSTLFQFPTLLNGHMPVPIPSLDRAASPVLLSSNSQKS
# How it was run: as §1
# [10] = molecular target: T7, FEV (Homo sapiens, UniProt Q99581 1-238); conditions: protein: recombinant; tags: N-terminal GST; dsDNA, one strand shown
# T7 sequence: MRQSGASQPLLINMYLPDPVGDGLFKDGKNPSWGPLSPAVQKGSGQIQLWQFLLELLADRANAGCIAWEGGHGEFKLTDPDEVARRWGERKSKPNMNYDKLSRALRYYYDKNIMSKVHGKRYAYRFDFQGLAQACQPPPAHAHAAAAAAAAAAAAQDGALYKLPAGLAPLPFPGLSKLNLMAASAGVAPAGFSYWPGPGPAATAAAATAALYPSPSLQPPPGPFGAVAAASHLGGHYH
# How it was run: as §1
# [11] = molecular target: ETV5 (Homo sapiens, UniProt P41161 1-510); conditions: protein: recombinant; tags: N-terminal GST; dsDNA, one strand shown
# How it was run: as §1
# [12] = molecular target: HSF1 (Homo sapiens, UniProt Q00613 1-529); conditions: protein: recombinant; tags: N-terminal GST; chain copies: 3; dsDNA, one strand shown
# How it was run: as §1
# [13] = molecular target: T8, SPIC (Homo sapiens, UniProt Q8N5J4 1-248); conditions: protein: recombinant; tags: N-terminal GST; dsDNA, one strand shown
# T8 sequence: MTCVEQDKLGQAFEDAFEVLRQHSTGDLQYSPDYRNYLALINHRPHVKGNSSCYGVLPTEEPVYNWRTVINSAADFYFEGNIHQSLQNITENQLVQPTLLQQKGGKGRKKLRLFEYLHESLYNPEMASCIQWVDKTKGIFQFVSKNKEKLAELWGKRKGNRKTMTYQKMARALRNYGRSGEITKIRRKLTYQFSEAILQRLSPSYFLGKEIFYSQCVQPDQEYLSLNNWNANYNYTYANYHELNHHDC
# How it was run: as §1
# [14] = molecular target: ELF4 (Homo sapiens, UniProt Q99607 1-663); conditions: protein: recombinant; tags: N-terminal GST; dsDNA, one strand shown
# How it was run: as §1
# [15] = molecular target: T9, ELK4 (Homo sapiens, UniProt P28324-2 1-405); conditions: protein: recombinant; tags: N-terminal GST; dsDNA, one strand shown
# T9 sequence: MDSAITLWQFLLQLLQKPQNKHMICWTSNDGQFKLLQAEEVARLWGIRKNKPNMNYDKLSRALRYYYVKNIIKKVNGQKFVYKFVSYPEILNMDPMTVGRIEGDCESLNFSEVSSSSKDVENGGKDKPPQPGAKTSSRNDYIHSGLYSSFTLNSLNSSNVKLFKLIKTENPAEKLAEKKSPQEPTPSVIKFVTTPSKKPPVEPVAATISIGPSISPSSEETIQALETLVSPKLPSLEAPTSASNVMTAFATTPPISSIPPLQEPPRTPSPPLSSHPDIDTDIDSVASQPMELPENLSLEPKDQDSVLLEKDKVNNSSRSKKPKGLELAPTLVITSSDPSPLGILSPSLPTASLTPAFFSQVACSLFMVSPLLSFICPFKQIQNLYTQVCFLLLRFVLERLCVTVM
# How it was run: as §1
# [16] = molecular target: T10, ETV2 (Homo sapiens, UniProt O00321 1-342); conditions: protein: recombinant; tags: N-terminal GST; dsDNA, one strand shown
# T10 sequence: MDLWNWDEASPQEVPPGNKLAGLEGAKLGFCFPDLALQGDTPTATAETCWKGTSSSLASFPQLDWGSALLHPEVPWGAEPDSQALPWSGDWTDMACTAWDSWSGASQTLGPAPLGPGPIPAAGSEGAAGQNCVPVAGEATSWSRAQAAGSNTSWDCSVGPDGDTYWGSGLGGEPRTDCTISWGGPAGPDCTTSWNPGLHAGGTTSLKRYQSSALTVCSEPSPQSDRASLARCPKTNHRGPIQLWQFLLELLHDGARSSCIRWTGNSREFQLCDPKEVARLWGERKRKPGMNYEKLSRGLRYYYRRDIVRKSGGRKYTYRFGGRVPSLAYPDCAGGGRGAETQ
# How it was run: as §1
# [17] = molecular target: T11, ELF3 (Homo sapiens, UniProt P78545 1-371); conditions: protein: recombinant; tags: N-terminal GST; dsDNA, one strand shown
# T11 sequence: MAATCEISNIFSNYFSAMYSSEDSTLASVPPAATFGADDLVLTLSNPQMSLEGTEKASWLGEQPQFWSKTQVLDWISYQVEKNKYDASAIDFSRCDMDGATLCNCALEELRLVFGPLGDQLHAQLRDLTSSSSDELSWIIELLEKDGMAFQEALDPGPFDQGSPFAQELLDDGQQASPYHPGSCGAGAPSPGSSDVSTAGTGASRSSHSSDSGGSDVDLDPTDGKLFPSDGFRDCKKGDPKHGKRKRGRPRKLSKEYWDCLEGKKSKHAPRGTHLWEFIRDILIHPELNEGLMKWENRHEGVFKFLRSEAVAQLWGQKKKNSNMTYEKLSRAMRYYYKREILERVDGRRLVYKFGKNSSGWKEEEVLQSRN
# How it was run: as §1
# [18] = molecular target: CRX (Homo sapiens, UniProt O43186 1-299); conditions: protein: recombinant; tags: N-terminal GST; dsDNA, one strand shown
# How it was run: as §1
# [19] = molecular target: ETV1 (Homo sapiens, UniProt P50549 1-477); conditions: protein: recombinant; tags: N-terminal GST; dsDNA, one strand shown
# How it was run: as §1
# ELF1, sequence (P32519 whole entry): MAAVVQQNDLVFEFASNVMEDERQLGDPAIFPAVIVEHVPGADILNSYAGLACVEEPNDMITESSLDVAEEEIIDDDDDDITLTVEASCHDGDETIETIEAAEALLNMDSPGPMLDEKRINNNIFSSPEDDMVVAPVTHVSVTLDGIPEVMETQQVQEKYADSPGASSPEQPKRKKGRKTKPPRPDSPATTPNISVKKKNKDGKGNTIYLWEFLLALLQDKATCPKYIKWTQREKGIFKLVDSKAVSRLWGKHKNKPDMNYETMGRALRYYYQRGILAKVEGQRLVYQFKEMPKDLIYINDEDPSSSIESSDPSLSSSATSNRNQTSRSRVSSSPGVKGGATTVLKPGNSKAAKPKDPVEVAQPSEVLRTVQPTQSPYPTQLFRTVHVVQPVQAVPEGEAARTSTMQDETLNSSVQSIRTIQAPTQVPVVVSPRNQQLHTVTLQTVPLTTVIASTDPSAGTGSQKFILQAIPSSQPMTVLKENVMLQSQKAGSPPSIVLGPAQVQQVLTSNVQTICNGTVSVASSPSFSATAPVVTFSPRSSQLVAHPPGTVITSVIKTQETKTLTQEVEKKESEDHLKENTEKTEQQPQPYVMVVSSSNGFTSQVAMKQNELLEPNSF
# SPIB, sequence (Q01892 whole entry): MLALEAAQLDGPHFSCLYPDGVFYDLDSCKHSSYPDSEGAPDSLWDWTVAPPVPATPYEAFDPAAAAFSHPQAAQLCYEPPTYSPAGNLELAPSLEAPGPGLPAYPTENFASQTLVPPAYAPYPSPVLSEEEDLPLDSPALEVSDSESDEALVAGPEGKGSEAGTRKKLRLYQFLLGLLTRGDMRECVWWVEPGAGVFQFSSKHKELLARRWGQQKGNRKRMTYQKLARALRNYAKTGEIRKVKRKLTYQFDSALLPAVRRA
# ETV1, sequence (P50549 whole entry): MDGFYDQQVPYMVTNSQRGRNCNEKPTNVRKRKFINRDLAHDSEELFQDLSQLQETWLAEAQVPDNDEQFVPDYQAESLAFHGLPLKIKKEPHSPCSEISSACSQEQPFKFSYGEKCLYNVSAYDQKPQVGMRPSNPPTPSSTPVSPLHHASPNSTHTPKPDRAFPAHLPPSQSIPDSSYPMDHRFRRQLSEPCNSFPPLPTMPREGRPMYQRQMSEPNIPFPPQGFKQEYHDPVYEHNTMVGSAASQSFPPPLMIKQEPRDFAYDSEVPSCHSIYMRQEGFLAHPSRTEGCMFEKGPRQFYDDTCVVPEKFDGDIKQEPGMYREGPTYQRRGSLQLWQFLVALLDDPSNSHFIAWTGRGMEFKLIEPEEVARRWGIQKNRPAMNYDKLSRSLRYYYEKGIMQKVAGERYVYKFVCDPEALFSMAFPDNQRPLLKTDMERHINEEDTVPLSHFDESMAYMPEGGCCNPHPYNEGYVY
# ETV5, sequence (P41161 whole entry): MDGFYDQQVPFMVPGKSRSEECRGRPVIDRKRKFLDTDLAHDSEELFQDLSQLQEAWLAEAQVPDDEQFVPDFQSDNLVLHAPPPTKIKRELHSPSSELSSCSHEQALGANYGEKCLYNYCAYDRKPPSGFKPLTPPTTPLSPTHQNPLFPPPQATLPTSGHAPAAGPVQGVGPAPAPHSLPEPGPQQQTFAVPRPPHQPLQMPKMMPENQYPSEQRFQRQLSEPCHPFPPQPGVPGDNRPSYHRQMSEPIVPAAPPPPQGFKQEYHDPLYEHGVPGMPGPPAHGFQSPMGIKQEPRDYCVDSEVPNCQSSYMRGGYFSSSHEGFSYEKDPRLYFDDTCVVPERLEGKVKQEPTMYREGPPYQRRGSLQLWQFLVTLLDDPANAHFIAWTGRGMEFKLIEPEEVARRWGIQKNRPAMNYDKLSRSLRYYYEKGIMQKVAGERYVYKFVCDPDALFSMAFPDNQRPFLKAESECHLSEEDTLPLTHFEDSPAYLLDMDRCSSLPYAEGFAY
# HSF1, sequence (Q00613 whole entry): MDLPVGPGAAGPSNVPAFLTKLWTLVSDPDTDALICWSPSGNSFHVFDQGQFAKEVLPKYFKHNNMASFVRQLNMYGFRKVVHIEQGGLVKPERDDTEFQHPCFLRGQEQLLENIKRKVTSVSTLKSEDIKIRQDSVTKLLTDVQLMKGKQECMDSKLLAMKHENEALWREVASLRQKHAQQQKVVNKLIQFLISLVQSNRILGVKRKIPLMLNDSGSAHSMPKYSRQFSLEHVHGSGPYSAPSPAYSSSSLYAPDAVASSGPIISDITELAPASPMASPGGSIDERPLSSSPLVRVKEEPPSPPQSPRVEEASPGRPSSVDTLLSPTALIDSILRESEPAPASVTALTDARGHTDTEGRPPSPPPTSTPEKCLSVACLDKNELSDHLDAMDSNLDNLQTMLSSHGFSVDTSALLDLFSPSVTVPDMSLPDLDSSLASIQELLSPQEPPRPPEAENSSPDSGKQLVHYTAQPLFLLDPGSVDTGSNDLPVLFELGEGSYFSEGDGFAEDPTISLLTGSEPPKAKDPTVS
# CRX, sequence (O43186 whole entry): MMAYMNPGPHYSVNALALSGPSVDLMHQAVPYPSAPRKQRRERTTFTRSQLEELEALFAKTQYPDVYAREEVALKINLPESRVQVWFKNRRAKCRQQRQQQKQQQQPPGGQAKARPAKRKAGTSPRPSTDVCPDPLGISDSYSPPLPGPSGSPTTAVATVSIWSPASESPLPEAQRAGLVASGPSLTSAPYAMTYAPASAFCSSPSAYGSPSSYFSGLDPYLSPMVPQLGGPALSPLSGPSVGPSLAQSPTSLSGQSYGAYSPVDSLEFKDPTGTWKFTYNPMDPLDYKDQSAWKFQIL
# ELF4, sequence (Q99607 whole entry): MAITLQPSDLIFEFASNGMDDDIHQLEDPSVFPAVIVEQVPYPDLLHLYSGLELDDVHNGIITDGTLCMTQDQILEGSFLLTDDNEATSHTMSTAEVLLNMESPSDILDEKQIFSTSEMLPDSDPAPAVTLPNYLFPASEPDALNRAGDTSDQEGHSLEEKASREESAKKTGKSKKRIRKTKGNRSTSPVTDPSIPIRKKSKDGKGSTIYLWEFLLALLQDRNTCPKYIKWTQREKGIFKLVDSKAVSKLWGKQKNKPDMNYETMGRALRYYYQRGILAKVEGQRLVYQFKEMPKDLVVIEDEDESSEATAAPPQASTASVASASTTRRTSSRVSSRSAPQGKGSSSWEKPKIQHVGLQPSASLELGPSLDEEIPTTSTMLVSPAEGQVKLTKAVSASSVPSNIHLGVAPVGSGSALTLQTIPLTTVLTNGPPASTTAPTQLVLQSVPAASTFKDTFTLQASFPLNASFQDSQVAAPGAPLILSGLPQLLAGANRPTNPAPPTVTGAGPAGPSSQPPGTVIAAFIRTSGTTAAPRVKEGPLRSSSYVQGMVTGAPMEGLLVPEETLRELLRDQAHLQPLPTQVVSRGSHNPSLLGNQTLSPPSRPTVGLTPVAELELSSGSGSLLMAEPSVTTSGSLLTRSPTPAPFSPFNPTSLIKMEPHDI
sequence,measurement,setting,value
AATAAG,binding signal,[1],"1.22 fold enrichment (6-mer frequency, TF over GST control)"
same,binding signal,[2],"1.21 fold enrichment (6-mer frequency, TF over GST control)"
same,binding signal,[3],"1.31 fold enrichment (6-mer frequency, TF over GST control)"
same,binding signal,[4],"1.37 fold enrichment (6-mer frequency, TF over GST control)"
same,binding signal,[5],"1.24 fold enrichment (6-mer frequency, TF over GST control)"
same,binding signal,[6],"1.22 fold enrichment (6-mer frequency, TF over GST control)"
same,binding signal,[7],"1.27 fold enrichment (6-mer frequency, TF over GST control)"
same,binding signal,[8],"1.3 fold enrichment (6-mer frequency, TF over GST control)"
same,binding signal,[9],"1.23 fold enrichment (6-mer frequency, TF over GST control)"
same,binding signal,[10],"1.26 fold enrichment (6-mer frequency, TF over GST control)"
same,binding signal,[11],"1.25 fold enrichment (6-mer frequency, TF over GST control)"
same,binding signal,[12],"1.52 fold enrichment (6-mer frequency, TF over GST control)"
same,binding signal,[13],"1.3 fold enrichment (6-mer frequency, TF over GST control)"
same,binding signal,[14],"1.26 fold enrichment (6-mer frequency, TF over GST control)"
same,binding signal,[15],"1.2 fold enrichment (6-mer frequency, TF over GST control)"
same,binding signal,[16],"1.19 fold enrichment (6-mer frequency, TF over GST control)"
same,binding signal,[17],"1.29 fold enrichment (6-mer frequency, TF over GST control)"
same,binding signal,[18],"1.98 fold enrichment (6-mer frequency, TF over GST control)"
same,binding signal,[19],"1.26 fold enrichment (6-mer frequency, TF over GST control)"
